For assay [1], the system named is Saccharomyces cerevisiae BY4741 SeMeCo community. Description: mean cell size (pixel area) (pixels); higher = larger cells. To be noted: 10 µM; 24 h; SM minimal medium. A digest of the protocol: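 Mean cell pixel area per well was measured in a four-plasmid fluorescent community of Saccharomyces cerevisiae BY4741, where every plasmid complements one auxotrophy and carries a fluorescent marker. Cells from an overnight preculture at OD600 = 1.0 were diluted to OD600 = 0.3 and dispensed at 70 µl into 384-well plates acoustically predosed with drug to a final 10 µM in SM medium. Incubation lasted 24 h, followed by paraformaldehyde fixation, automated confocal imaging and analysis in Harmony. Reported figures are averaged over 3 replicates. Same SeMeCo high-content imaging drug screen: Selleck FDA-approved drugs at 10 µM, 24 h in SM medium, 384-well plates, 3 replicates.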

Assay [2] has the same test system. Description: z-score of prototroph abundance vs DMSO median; higher = larger share of this subpopulation than in DMSO controls. To be noted: 10 µM; 24 h; SM minimal medium; subpopulation (auxotrophy): Prototroph. A digest of the protocol:
(§1)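 A community of Saccharomyces cerevisiae BY4741 was built from four plasmids that each restored one auxotrophy and encoded a distinct fluorescent protein. Pre-grown overnight to OD600 1.0 and diluted to 0.3, it was dispensed at 70 µl into 384-well plates acoustically predosed with library drugs for a final 10 µM, and grown 24 h in minimal SM medium. Cells were then paraformaldehyde-fixed and imaged by automated confocal microscopy. Thresholds and autofluorescence correction came from single-auxotroph fluorescent strains, and each subpopulation's abundance was scored as a z-score relative to the vehicle-well median.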

Assay [3] has the same test system. Nature of the assay: z-score of subpopulation abundance vs DMSO median, subpopulation auxotrophic for M; higher = larger share of this subpopulation than in DMSO controls. To be noted: 10 µM; 24 h; SM minimal medium; subpopulation (auxotrophy): M. The procedure, abridged: as §1
The test system is the same in assay [4]. Description: z-score of subpopulation abundance vs DMSO median, subpopulation auxotrophic for L; higher = larger share of this subpopulation than in DMSO controls. The conditions noted are these: 10 µM; 24 h; SM minimal medium; subpopulation (auxotrophy): L. A digest of the protocol:
as §1

For assay [5] the test system is unchanged. Description: z-score of subpopulation abundance vs DMSO median, subpopulation auxotrophic for U; higher = larger share of this subpopulation than in DMSO controls. The conditions noted are these: 10 µM; 24 h; SM minimal medium; subpopulation (auxotrophy): U. A digest of the protocol:
as §1

Assay [6] has the same test system. Description: z-score of subpopulation abundance vs DMSO median, subpopulation auxotrophic for H; higher = larger share of this subpopulation than in DMSO controls. To be noted: 10 µM; 24 h; SM minimal medium; subpopulation (auxotrophy): H. A digest of the protocol:
as §1

Assay [7] has the same test system. Nature of the assay: z-score of subpopulation abundance vs DMSO median, subpopulation auxotrophic for LU; higher = larger share of this subpopulation than in DMSO controls. To be noted: 10 µM; 24 h; SM minimal medium; subpopulation (auxotrophy): LU. A digest of the protocol: as §1
Assay [8] shares this test system. Description: z-score of subpopulation abundance vs DMSO median, subpopulation auxotrophic for LM; higher = larger share of this subpopulation than in DMSO controls. The conditions noted are these: 10 µM; 24 h; SM minimal medium; subpopulation (auxotrophy): LM. The procedure, abridged: as §1
Assay [9] has the same test system. Nature of the assay: z-score of subpopulation abundance vs DMSO median, subpopulation auxotrophic for HM; higher = larger share of this subpopulation than in DMSO controls. To be noted: 10 µM; 24 h; SM minimal medium; subpopulation (auxotrophy): HM. A digest of the protocol: as §1
Assay [10] has the same test system. Nature of the assay: z-score of subpopulation abundance vs DMSO median, subpopulation auxotrophic for HU; higher = larger share of this subpopulation than in DMSO controls. To be noted: 10 µM; 24 h; SM minimal medium; subpopulation (auxotrophy): HU. A digest of the protocol: as §1
Assay [11] shares this test system. Nature of the assay: z-score of subpopulation abundance vs DMSO median, subpopulation auxotrophic for HL; higher = larger share of this subpopulation than in DMSO controls. To be noted: 10 µM; 24 h; SM minimal medium; subpopulation (auxotrophy): HL. The procedure, abridged:
as §1

Assay [12] has the same test system. Nature of the assay: z-score of subpopulation abundance vs DMSO median, subpopulation auxotrophic for HLU; higher = larger share of this subpopulation than in DMSO controls. The conditions noted are these: 10 µM; 24 h; SM minimal medium; subpopulation (auxotrophy): HLU. The procedure, abridged: as §1
Assay [13] has the same test system. Description: z-score of subpopulation abundance vs DMSO median, subpopulation auxotrophic for HLM; higher = larger share of this subpopulation than in DMSO controls. The conditions noted are these: 10 µM; 24 h; SM minimal medium; subpopulation (auxotrophy): HLM. The procedure, abridged: as §1
For assay [14] the test system is unchanged. Nature of the assay: z-score of subpopulation abundance vs DMSO median, subpopulation auxotrophic for HUM; higher = larger share of this subpopulation than in DMSO controls. To be noted: 10 µM; 24 h; SM minimal medium; subpopulation (auxotrophy): HUM. The procedure, abridged:
as §1

The test system is the same in assay [15]. Nature of the assay: z-score of subpopulation abundance vs DMSO median, subpopulation auxotrophic for LUM; higher = larger share of this subpopulation than in DMSO controls. The conditions noted are these: 10 µM; 24 h; SM minimal medium; subpopulation (auxotrophy): LUM. The procedure, abridged: as §1
For assay [16] the test system is unchanged. Description: z-score of subpopulation abundance vs DMSO median, subpopulation auxotrophic for HLUM; higher = larger share of this subpopulation than in DMSO controls. The conditions noted are these: 10 µM; 24 h; SM minimal medium; subpopulation (auxotrophy): HLUM. The procedure, abridged:
as §1

Assay [17] shares this test system. Nature of the assay: z-score of subpopulation abundance vs DMSO median, subpopulation auxotrophic for UM; higher = larger share of this subpopulation than in DMSO controls. The conditions noted are these: 10 µM; 24 h; SM minimal medium; subpopulation (auxotrophy): UM. The procedure, abridged: as §1

Data on six molecules can be found in the supplement of paper PMC8975748.

Structures are written as SMILES. ± gives the standard deviation of the averaged measurements.

On to `C=CCc1ccc(O)c(-c2ccc(O)c(CC=C)c2)c1` [Honokiol], for which the mean cell size in assay [1] is 12.6 ± 0.22. In addition, the “z-score of prototroph abundance” value in [2] is 1.92. Moreover, the “z-score of subpopulation abundance” value in assay [3] is -0.54; in [4] it was -0.29; in [5] it was -1.32; in assay [6], -1.34; in assay [7], -1.84; in assay [8] it was -0.63. The “z-score of subpopulation abundance” value is -0.9 in assay [9]; -1.64 in assay [10]; -0.44 in assay [11]; -1.04 in assay [12]; -0.37 in assay [13]; -1.19 in [14]. Further, the “z-score of subpopulation abundance” value was -1.08 in [15] and -0.84 in [16].
Turning to `COc1ccc2cc([C@H](C)C(=O)O)ccc2c1` [Naproxen Sodium], the mean cell size in assay [1] came to 12.84 ± 0.07. In addition, in [2], the “z-score of prototroph abundance” value was 1.33. Moreover, the “z-score of subpopulation abundance” value was 0.17 in assay [3]; 0.02 in assay [4]; -1.01 in [5]; -0.42 in assay [6]; -0.46 in assay [7]; -0.16 in assay [8]. The “z-score of subpopulation abundance” value in assay [9] was -0.61; in assay [10] it was -1.5; in assay [17] it was -2.49; in assay [11], 0.47; in assay [12] it was 0; in assay [13] it was 0.18. In addition, the “z-score of subpopulation abundance” value in assay [14] was -2.32; in assay [15] it was -0.75; in [16], -0.52.
On to `O=c1[nH]c(=O)n([C@H]2C[C@H](O)[C@@H](CO)O2)cc1I` [Idoxuridine], for which the mean cell size in assay [1] turned out to be 12.4 ± 0.2. Besides, the “z-score of prototroph abundance” value in [2] amounted to 0.18. For the same molecule, the “z-score of subpopulation abundance” value is -0.27 in [3]; 0.48 in assay [4]; 0.23 in assay [5]; -0.48 in assay [6]; -0.03 in assay [7]; 0.06 in assay [8]. In addition, the “z-score of subpopulation abundance” value is -0.13 in [9]; -0.23 in [10]; -0.43 in assay [11]; -0.57 in assay [12]; -0.75 in [13]; -0.68 in assay [14]. The “z-score of subpopulation abundance” value is -0.31 in [15] and -0.73 in [16].
In turn, `C[C@]12CC[C@@H]3c4ccc(O)cc4CC[C@H]3[C@@H]1C[C@@H](O)[C@@H]2O` [Estriol] showed a mean cell size in assay [1] of 12.41 ± 0.12. In addition, the “z-score of prototroph abundance” value in assay [2] was found to be 0.65. Moreover, the “z-score of subpopulation abundance” value in assay [3] was -0.11; in [4], 0.63; in [5], -0.19; in assay [6], 0.24; in assay [7] it was -0.08; in assay [8], 0.01. Also, the “z-score of subpopulation abundance” value is -0.18 in [9]; -0.16 in assay [10]; -0.62 in assay [17]; -0.08 in [12]; 0.3 in assay [13]; -0.83 in assay [14]. The “z-score of subpopulation abundance” value in assay [15] is -0.23; in assay [16], -0.69.
As to `COc1cc([C@@H]2c3cc4c(cc3[C@@H](O[C@@H]3O[C@@H]5CO[C@@H](C)O[C@H]5[C@H](O)[C@H]3O)[C@H]3COC(=O)[C@H]23)OCO4)cc(OC)c1O` [Etoposide], the mean cell size in assay [1] amounted to 12.44 ± 0.11. Further, the “z-score of prototroph abundance” value in assay [2] is -0.82. The “z-score of subpopulation abundance” value turned out to be 0.21 in assay [3]; 0.2 in assay [4]; 0.39 in [5]; 0.15 in assay [6]; 0.39 in assay [7]; 0.96 in assay [8]. Moreover, the “z-score of subpopulation abundance” value was found to be 0.36 in assay [9]; 0.37 in [10]; 0.47 in assay [17]; 0.84 in assay [11]; 0.56 in [12]; 0.66 in [13]. Besides, the “z-score of subpopulation abundance” value stood at 0.64 in [14], 0.64 in [15] and 1.05 in [16].
In assay [1], `CN1CCN2c3ncccc3Cc3ccccc3C2C1` (stereo not drawn) [Mirtazapine] registered a mean cell size of 12.38 ± 0.12. Besides, the “z-score of prototroph abundance” value in [2] is 0.24. Moreover, the “z-score of subpopulation abundance” value in [3] was 0.18; in assay [4], -0.64; in [5], 0.29; in assay [6], -0.51; in assay [7], -0.59; in [8] it was -0.11. The “z-score of subpopulation abundance” value in assay [9] was -0.07; in [10], 0.29; in assay [11], -0.38; in assay [12], -0.45; in assay [13], -0.85; in assay [14], 1.07. For the same molecule, the “z-score of subpopulation abundance” value is -0.74 in assay [15] and -0.87 in assay [16].
